# From PubChem BioAssay (NCATS)
# Results filed as inconclusive are left out. Calls of active or inactive are those of the source. The call rests on the fitted dose curve.
# Molecular target: Vitamin D3 receptor (Homo sapiens) (UniProt P11473)
# Experiment: qHTS assay for small molecule agonists of vitamin D receptor signaling (AID 588543)
# Conditions: HEK293T VDR-UAS-bla, beta-lactamase ratio, 16 h; series mostly up to 76.8 µM
# Excerpt: NIH Chemical Genomics Center [NCGC]
# U.S. Environmental Protection Agency [EPA]
# National Institutes of Environmental Health Sciences [NIEHS]
# National Toxicology Program [NTP]
# The Vitamin D receptor (VDR) is a member of nuclear hormone receptor superfamily and it plays a critical role in calcium homeostasis and bone metabolism. It plays a role in inducing cell differentiation, inhibiting cell growth and in thrombogenicity. So, VDR that mediates these effects represents a pharmacological target in prevention and treatment of hyperproliferative malignancies, such as cancer and psoriasis, cardiovascular, immunological, inflammatory and renal diseases etc.
# NCGC Assay Protocol Summary
# Using a beta-lactamase reporter-gene under control of Vitamin D receptor (VDR) response element, a cell-based assay [GeneBLAzer (VDR -UAS-bla assay developed by Invitrogen] was used to measure VDR ligands signaling. GeneBLAzer VDR -UAS-bla HEK293T cells were used with assay medium containing 2% charcoal-stripped FBS. The assay was performed in clear bottom black Greiner 1536-well plates. 1-alpha,25-Dihydroxy vitaminD3 was used as a positive control in the screen. Library compounds were measured for their ability to stimulate the reporter gene activity. Compounds were screened in a titration series in 1536-well format. The fluorescence intensity (405 nm excitation, 460/530 nm emission) was measured using an EnVision plate reader. Data was normalized relative to 1-alpha,25-Dihydroxy vitaminD3 control (50 nM, 100%) and DMSO only wells (basal, 0%). Concentration-response titration points for each compound were fitted to the Hill equation yielding concentrations of half-maximal stimulation (EC50) and maximal response (efficacy) values.
# qHTS protocol for VDR beta-lactamase assay in agonist mode
# [Step] [Parameter] [Value] [Description]
# 1. Reagent; 6 uL; 2000 cells/well
# 2. Incubation; 37 C for 5 hrs
# 4. Controls (1-alpha,25-Dihydroxy vitaminD3); 23 nL,
# - Final concentrations of 50 nM and 15 nM in two columns
# 5. Incubation; 37 C for 16 hrs
# 6. Detection reagent; 1 uL of CCF4-dye
# 7. Incubation; RT for 2 hrs
# 8. Detection; Fluorescence; Envision plate reader
# Sequence of Vitamin D3 receptor (Homo sapiens) (P11473 whole entry, looked up): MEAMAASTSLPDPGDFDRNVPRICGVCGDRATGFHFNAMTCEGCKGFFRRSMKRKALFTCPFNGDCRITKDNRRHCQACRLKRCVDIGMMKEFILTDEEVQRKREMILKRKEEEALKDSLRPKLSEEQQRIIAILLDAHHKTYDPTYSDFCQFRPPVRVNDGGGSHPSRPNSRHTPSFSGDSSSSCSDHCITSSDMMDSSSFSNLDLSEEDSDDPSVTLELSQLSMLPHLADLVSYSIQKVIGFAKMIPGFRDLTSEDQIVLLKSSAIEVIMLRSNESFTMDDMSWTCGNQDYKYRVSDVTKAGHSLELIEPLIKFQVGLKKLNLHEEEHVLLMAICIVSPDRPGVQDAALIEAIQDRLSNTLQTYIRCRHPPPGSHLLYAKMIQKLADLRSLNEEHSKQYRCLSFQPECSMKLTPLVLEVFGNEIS
row,Compound,outcome
1,COC(=O)c1ccccc1S(=O)(=O)NC(=O)Nc1nc(C)nc(OC)n1,inactive
2,CC(=O)[C@H]1[C@H](C#N)C[C@H]2[C@@H]3CC=C4C[C@@H](O)CC[C@]4(C)[C@H]3CC[C@@]21C,inactive
3,N#Cc1cc(I)c(O)c(I)c1,inactive
4,FC(F)(F)c1ccc(OCCCOc2c(Cl)cc(OCC=C(Cl)Cl)cc2Cl)nc1,inactive
5,CC1(C)[C@H](C=C(Cl)Cl)[C@H]1C(=O)O[C@H](C#N)c1ccc(F)c(Oc2ccccc2)c1,inactive
6,C(=NC1CCCCC1)=NC1CCCCC1,inactive
7,CNC(=O)N(C)c1nc2ccccc2s1,inactive
8,CC(C)(C)C(=O)[C@H](Oc1ccc(Cl)cc1)n1cncn1,inactive
9,COP(=O)(OC)SCn1c(=O)oc2cc(Cl)cnc21,inactive
10,COc1nn(C(=O)NS(=O)(=O)c2ccccc2OC(F)(F)F)c(=O)n1C,inactive
11,CNC(=O)Oc1ccc(N(C)C)c(C)c1,inactive
12,Cc1cc(C)nc(Nc2ccccc2)n1,inactive
13,COc1cc(OC)nc(Sc2cccc(Cl)c2C(=O)O)n1,inactive
14,Oc1ccc(C2(c3ccc(O)cc3)c3ccccc3-c3ccccc32)cc1,inactive
15,COc1nc(C)nc(NC(=O)NS(=O)(=O)c2ccccc2CCC(F)(F)F)n1,inactive
16,Clc1ccc(C2(Cn3cncn3)CC(Br)CO2)c(Cl)c1 (stereo not given),inactive
17,COc1nc(C)nc(NC(=O)NS(=O)(=O)c2ccccc2Cl)n1,inactive
18,CNC(=O)O/N=C(\SC)C(=O)N(C)C,inactive
19,[CH3][Sn]([CH3])([Cl])[Cl],inactive
20,Nc1cccc(Cl)c1Cl,inactive

row,Compound,outcome
1,COP(=O)(OC)Oc1ccc([N+](=O)[O-])cc1,inactive
2,Nc1cnn(-c2ccccc2)c(=O)c1Cl,inactive
3,CN/C(=N\[N+](=O)[O-])NCc1cnc(Cl)s1,inactive
4,N#CC(CCc1ccc(Cl)cc1)(Cn1cncn1)c1ccccc1 (stereo not given),inactive
5,O=[As](O)(O)O,inactive
6,CCCCOCCOC(C)=O,inactive
7,CC(C)N1C(=O)N(c2ccccc2)CSC1=NC(C)(C)C,inactive
8,ClCc1ccccc1Cl,inactive
9,C#CCC1=C(C)[C@H](OC(=O)[C@H]2[C@H](C=C(C)C)C2(C)C)CC1=O,inactive
10,CCOP(=S)(OCC)SCn1c(=O)oc2cc(Cl)ccc21,inactive
11,COC(=O)N(C(=O)N1COC2(C(=O)OC)Cc3cc(Cl)ccc3C2=N1)c1ccc(OC(F)(F)F)cc1 (stereo not given),inactive
12,Nc1ccccc1C(=O)OCCc1ccccc1,inactive
13,CCOP(=O)(OCC)Oc1nc(Cl)c(Cl)cc1Cl,inactive
14,C[Si](Cn1cncn1)(c1ccc(F)cc1)c1ccc(F)cc1,inactive
15,CS(=O)(=O)NC(=O)c1cc(Oc2ccc(C(F)(F)F)cc2Cl)ccc1[N+](=O)[O-],inactive
16,C#CCN1CC(=O)N(COC(=O)[C@@H]2[C@@H](C=C(C)C)C2(C)C)C1=O,inactive
17,CCN(CC)C(=O)SCc1ccc(Cl)cc1,inactive
18,Cc1ccc(-c2c(Cl)nc(C#N)n2S(=O)(=O)N(C)C)cc1,inactive
19,N#Cc1c[nH]cc1-c1cccc2c1OC(F)(F)O2,inactive
20,CCCCC(CC)CO[N+](=O)[O-] (stereo not given),inactive
